Data: PubChem BioAssay (EPA / NIEHS)
The source made the active and inactive calls. Rule for the calls: active = hit-call score of the fitted dose curve at least 0.9, where 1 is the maximum; inactive = score below 0.9.

Legend:
[1] = read-out: Interleukin-8 (IL8), CXCL8 (gene 3576); assay: BSK_CASM3C_IL8: BioMAP Diversity Plus: CASM3C Assay for Interleukin-8 (IL8) Biomarker Activity (AID 2283042); conditions: primary human coronary artery smooth muscle cells; actives raise or lower the signal;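 note: IL-8 protein level quantified by ELISA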
[2] = read-out: Human Leukocyte Antigen - DR isotype (HLADR), HLA-DRA (gene 3122); assay: BSK_CASM3C_HLADR: BioMAP Diversity Plus: CASM3C Assay for Human Leukocyte Antigen - DR isotype (HLADR) Biomarker Activity (AID 2283043); conditions: primary human coronary artery smooth muscle cells; actives raise or lower the signal;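 note: cell-surface HLA-DR protein level quantified by ELISA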
[3] = read-out: Macrophage colony-stimulating factor (MCSF), CSF1 (gene 1435); assay: BSK_CASM3C_MCSF: BioMAP Diversity Plus: CASM3C Assay for Macrophage colony-stimulating factor (MCSF) Biomarker Activity (AID 2283044); conditions: primary human coronary artery smooth muscle cells; actives raise or lower the signal;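 note: M-CSF protein amount quantified by ELISA after 24 h exposure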
[4] = read-out: Low-density lipoprotein receptor (LDLR), LDLR (gene 3949); assay: BSK_CASM3C_LDLR: BioMAP Diversity Plus: CASM3C Assay for Low-density lipoprotein receptor (LDLR) Biomarker Activity (AID 2283045); conditions: primary human coronary artery smooth muscle cells; actives raise or lower the signal;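 note: LDLR protein level on the cell surface quantified by ELISA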
[5] = read-out: Monocyte Chemoattractant Protein-1 (MCP1), CCL2 (gene 6347); assay: BSK_CASM3C_MCP1: BioMAP Diversity Plus: CASM3C Assay for Monocyte Chemoattractant Protein-1 (MCP1) Biomarker Activity (AID 2283046); conditions: primary human coronary artery smooth muscle cells; actives raise or lower the signal;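 note: MCP-1 level quantified by ELISA 24 h after dosing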
[6] = BSK_CASM3C_Proliferation: Cell Proliferation Assessment in the BioMAP Diversity Plus: CASM3C Assay (AID 2283047); conditions: primary human coronary artery smooth muscle cells;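 note: sulforhodamine B total protein stain as relative cell number at 560 nm; sub-confluent cells exposed 48 h before staining; fitted both ways against DMSO so gain or loss of cell number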
[7] = read-out: Monokine induced gamma interferon (MIG), CXCL9 (gene 4283); assay: BSK_CASM3C_MIG: BioMAP Diversity Plus: CASM3C Assay for Monokine induced gamma interferon (MIG) Biomarker Activity (AID 2283048); conditions: primary human coronary artery smooth muscle cells; actives raise or lower the signal;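 note: MIG protein level measured by ELISA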
[8] = read-out: serum amyloid A (SAA), SAA1 (gene 6288); assay: BSK_CASM3C_SAA: BioMAP Diversity Plus: CASM3C Assay for serum amyloid A (SAA) Biomarker Activity (AID 2283049); conditions: primary human coronary artery smooth muscle cells; actives raise or lower the signal;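 note: SAA protein level quantified by ELISA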
[9] = BSK_CASM3C_SRB: Viability Assessment in the BioMAP Diversity Plus: CASM3C Assay (AID 2283050); conditions: primary human coronary artery smooth muscle cells;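 note: cells exposed to compound for 24 h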
[10] = read-out: Thrombomodulin, THBD (gene 7056); assay: BSK_CASM3C_Thrombomodulin: BioMAP Diversity Plus: CASM3C Assay for Thrombomodulin Biomarker Activity (AID 2283051); conditions: primary human coronary artery smooth muscle cells; actives raise or lower the signal;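 note: thrombomodulin protein level measured by ELISA 24 h after dosing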
[11] = read-out: Tissue Factor, F3 (gene 2152); assay: BSK_CASM3C_TissueFactor: BioMAP Diversity Plus: CASM3C Assay for Tissue Factor Biomarker Activity (AID 2283052); conditions: primary human coronary artery smooth muscle cells; actives raise or lower the signal;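 note: cell surface tissue factor protein level read by ELISA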
[12] = read-out: Interferon-gamma inducible Protein 10 (IP10), CXCL10 (gene 3627); assay: BSK_hDFCGF_IP10: BioMAP Diversity Plus: hDFCGF Assay for Interferon-gamma inducible Protein 10 (IP10) Biomarker Activity (AID 2283053); conditions: primary human foreskin fibroblasts; actives raise or lower the signal
How it was run: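 Primary foreskin fibroblasts, human; 24 h compound exposure; IP-10 by ELISA; bidirectional fit vs DMSO.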

[13] = read-out: Urokinase-type plasminogen activator receptor (uPAR), PLAUR (gene 5329); assay: BSK_CASM3C_uPAR: BioMAP Diversity Plus: CASM3C Assay for Urokinase-type plasminogen activator receptor (uPAR) Biomarker Activity (AID 2283054); conditions: primary human coronary artery smooth muscle cells; actives raise or lower the signal;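 note: cell-surface uPAR protein level quantified by ELISA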
[14] = read-out: Vascular cell adhesion molecule 1 (VCAM1), VCAM1 (gene 7412); assay: BSK_CASM3C_VCAM1: BioMAP Diversity Plus: CASM3C Assay for Vascular cell adhesion molecule 1 (VCAM1) Biomarker Activity (AID 2283055); conditions: primary human coronary artery smooth muscle cells; actives raise or lower the signal;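 note: VCAM-1 protein level quantified by ELISA on the cells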
[15] = read-out: Collagen III, COL3A1 (gene 1281); assay: BSK_hDFCGF_CollagenIII: BioMAP Diversity Plus: hDFCGF Assay for Collagen III Biomarker Activity (AID 2283056); conditions: primary human foreskin fibroblasts; actives raise or lower the signal
How it was run: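 Human foreskin primary fibroblasts were exposed to test chemicals for 24 h, after which collagen III was quantified by ELISA. Activity was fitted bidirectionally against DMSO as negative control and baseline.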

[16] = read-out: Epidermal growth factor receptor (EGFR), EGFR (gene 1956); assay: BSK_hDFCGF_EGFR: BioMAP Diversity Plus: hDFCGF Assay for Epidermal growth factor receptor (EGFR) Biomarker Activity (AID 2283057); conditions: primary human foreskin fibroblasts; actives raise or lower the signal
How it was run: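 hDFCGF system, primary human foreskin fibroblasts; compound 24 h; EGFR measured by ELISA; DMSO = negative control/baseline; bidirectional fitting.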

[17] = read-out: Interleukin-8 (IL8), CXCL8 (gene 3576); assay: BSK_hDFCGF_IL8: BioMAP Diversity Plus: hDFCGF Assay for Interleukin-8 (IL8) Biomarker Activity (AID 2283058); conditions: primary human foreskin fibroblasts; actives raise or lower the signal
How it was run: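 hDFCGF human dermal fibroblasts; 24 h chemical exposure; IL-8 by ELISA; bidirectional curve fit vs DMSO baseline; gain or loss of signal scored.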

[18] = BSK_hDFCGF_Proliferation: Cell Proliferation Assessment in the BioMAP Diversity Plus: hDFCGF Assay (AID 2283059); conditions: primary human foreskin fibroblasts;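 note: curves fitted for both rise and fall of signal versus DMSO baseline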
How it was run: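 This proliferation readout used SRB total-protein staining of human foreskin fibroblasts […], normalized to DMSO with bidirectional curve fitting.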

[19] = read-out: Monokine induced gamma interferon (MIG), CXCL9 (gene 4283); assay: BSK_hDFCGF_MIG: BioMAP Diversity Plus: hDFCGF Assay for Monokine induced gamma interferon (MIG) Biomarker Activity (AID 2283063); conditions: primary human foreskin fibroblasts; actives raise or lower the signal
How it was run: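 ELISA read-out of MIG from primary human dermal fibroblasts 24 h post-dosing. Gain or loss of signal fitted bidirectionally, DMSO as baseline.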

[20] = read-out: Matrix Metallopeptidase 1 (MMP1), MMP1 (gene 4312); assay: BSK_hDFCGF_MMP1: BioMAP Diversity Plus: hDFCGF Assay for Matrix Metallopeptidase 1 (MMP1) Biomarker Activity (AID 2283064); conditions: primary human foreskin fibroblasts; actives raise or lower the signal
How it was run: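 Primary human foreskin fibroblasts exposed to chemicals for 24 h; MMP1 measured by ELISA. Cytotoxicity tracked by SRB staining in parallel cultures; bidirectional fit relative to DMSO.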

[21] = read-out: Vascular cell adhesion molecule 1 (VCAM1), VCAM1 (gene 7412); assay: BSK_hDFCGF_VCAM1: BioMAP Diversity Plus: hDFCGF Assay for Vascular cell adhesion molecule 1 (VCAM1) Biomarker Activity (AID 2283065); conditions: primary human foreskin fibroblasts; actives raise or lower the signal
How it was run: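 Primary human foreskin fibroblasts (hDFCGF system) were dosed with chemical and VCAM-1 was measured by ELISA 24 h later. Bidirectional curve fitting used DMSO as negative control and activity baseline.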

[22] = read-out: Plasminogen activator inhibitor-1 (PAI1), SERPINE1 (gene 5054); assay: BSK_hDFCGF_PAI1: BioMAP Diversity Plus: hDFCGF Assay for Plasminogen activator inhibitor-1 (PAI1) Biomarker Activity (AID 2283066); conditions: primary human foreskin fibroblasts; actives raise or lower the signal
How it was run: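 Primary dermal fibroblasts (human foreskin), hDFCGF system; compound 24 h; PAI-1 by ELISA; bidirectional fit vs DMSO control.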

[23] = read-out: Intercellular Adhesion Molecule 1 (ICAM1), ICAM1 (gene 3383); assay: BSK_KF3CT_ICAM1: BioMAP Diversity Plus: KF3CT Assay for Intercellular Adhesion Molecule 1 (ICAM1) Biomarker Activity (AID 2283067); conditions: primary human keratinocytes with fibroblasts; actives raise or lower the signal
How it was run: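 Human keratinocyte plus foreskin fibroblast primary co-culture was exposed to chemical for 24 h. ICAM-1 was then quantified by ELISA, and the data were fit bidirectionally against DMSO as the negative control and baseline.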

[24] = read-out: Interferon-gamma inducible Protein 10 (IP10), CXCL10 (gene 3627); assay: BSK_KF3CT_IP10: BioMAP Diversity Plus: KF3CT Assay for Interferon-gamma inducible Protein 10 (IP10) Biomarker Activity (AID 2283068); conditions: primary human keratinocytes with fibroblasts; actives raise or lower the signal
How it was run: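 Signal is secreted/surface IP-10 by ELISA in a human primary skin co-culture of keratinocytes and foreskin fibroblasts, taken 24 h post-dosing; DMSO served as negative control.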

[25] = BSK_KF3CT_SRB: Viability Assessment in the BioMAP Diversity Plus: KF3CT Assay (AID 2283069); conditions: primary human keratinocytes with fibroblasts;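 note: total protein by sulforhodamine B staining as a cytotoxicity measure; read 24 h after compound addition; fitted for both signal gain and loss against DMSO baseline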
How it was run: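 Human keratinocyte and foreskin fibroblast co-culture exposed to chemical for 24 h. Total protein measured in parallel cultures by 0.1% sulforhodamine B staining after 10% TCA fixation, read at 560 nm; bidirectional fit relative to DMSO.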

[26] = read-out: Interleukin-1 alpha (IL1a), IL1A (gene 3552); assay: BSK_KF3CT_IL1a: BioMAP Diversity Plus: KF3CT Assay for Interleukin-1 alpha (IL1a) Biomarker Activity (AID 2283070); conditions: primary human keratinocytes with fibroblasts; actives raise or lower the signal
How it was run: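 Primary human keratinocyte plus foreskin fibroblast co-culture, dosed and measured at 24 h in 96-well plates. IL-1a level quantified by ELISA; bidirectional fit relative to DMSO.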

[27] = read-out: Matrix Metallopeptidase 9 (MMP9), MMP9 (gene 4318); assay: BSK_KF3CT_MMP9: BioMAP Diversity Plus: KF3CT Assay for Matrix Metallopeptidase 9 (MMP9) Biomarker Activity (AID 2283074); conditions: primary human keratinocytes with fibroblasts; actives raise or lower the signal
How it was run: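 Human keratinocyte and foreskin fibroblast co-culture exposed to chemicals for 24 h; MMP9 biomarker measured by ELISA, bidirectional fitting relative to DMSO; cytotoxicity tracked by SRB total protein staining in parallel cultures.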

[28] = read-out: urokinase plasminogen activator (uPA), PLAU (gene 5328); assay: BSK_KF3CT_uPA: BioMAP Diversity Plus: KF3CT Assay for urokinase plasminogen activator (uPA) Biomarker Activity (AID 2283075); conditions: primary human keratinocytes with fibroblasts; actives raise or lower the signal
How it was run: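 Primary human keratinocyte/foreskin fibroblast co-culture exposed to chemical; uPA measured by ELISA at 24 h. Bidirectional fit versus DMSO, with parallel SRB total-protein staining for cytotoxicity.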

[29] = read-out: E-selectin (Homo sapiens) (UniProt P16581); assay: BSK_LPS_Eselectin: BioMAP Diversity Plus: LPS Assay for Eselectin Biomarker Activity (AID 2283077); conditions: primary human HUVEC with PBMC; actives raise or lower the signal
How it was run: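 Human umbilical vein endothelial cells co-cultured with peripheral blood mononuclear cells under LPS stimulation; E-selectin measured by ELISA 24 h after chemical dosing. Activity fitted bidirectionally against DMSO as negative control and baseline.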

Measured: outcome

E-selectin (Homo sapiens), sequence (P16581 whole entry, looked up): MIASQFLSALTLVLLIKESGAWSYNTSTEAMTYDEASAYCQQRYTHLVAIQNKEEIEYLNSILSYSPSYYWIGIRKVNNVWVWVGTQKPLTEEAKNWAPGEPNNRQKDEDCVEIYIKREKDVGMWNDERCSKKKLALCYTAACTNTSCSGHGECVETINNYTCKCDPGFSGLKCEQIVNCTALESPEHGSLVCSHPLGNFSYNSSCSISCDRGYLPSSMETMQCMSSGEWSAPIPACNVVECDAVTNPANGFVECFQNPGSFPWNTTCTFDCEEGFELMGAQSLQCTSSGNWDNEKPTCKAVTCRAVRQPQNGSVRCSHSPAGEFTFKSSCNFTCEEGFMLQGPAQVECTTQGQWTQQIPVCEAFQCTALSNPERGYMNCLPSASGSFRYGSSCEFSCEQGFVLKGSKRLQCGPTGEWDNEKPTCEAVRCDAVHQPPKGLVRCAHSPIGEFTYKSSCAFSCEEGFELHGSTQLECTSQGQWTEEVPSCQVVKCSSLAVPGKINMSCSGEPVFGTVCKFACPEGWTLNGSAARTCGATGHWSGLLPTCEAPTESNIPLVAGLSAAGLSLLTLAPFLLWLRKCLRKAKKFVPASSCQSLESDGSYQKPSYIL

CCCC[N+](CCCC)(CCCC)CCCC
inactive: [1] | [2] | [3] | [4] | [5] | [6] | [7] | [8] | [9] | [10] | [11] | [12] | [13] | [14] | [15] | [16] | [17] | [18] | [19] | [20] | [21] | [22] | [23] | [24] | [25] | [26] | [27] | [28] | [29]
